Experimental data from PubChem BioAssay (NCATS).
Records with an inconclusive call do not appear. Where a call stands in place of a potency, no number is given. A number with no mark means an inactive call. The source made the active and inactive calls. Unless noted, the call rests on the fitted dose curve; in most records, active means well fitted curve in the direction sought with a large enough effect; inconclusive means small, poorly fitted or top-dose-only effect, or another doubt; inactive means no such curve, though single readings can be large; an effect the other way counts as inactive or inconclusive.

Assays:
[1] = qHTS for Inhibitors of Plasmodium falciparum (DD2) proliferation (AID 504314);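 on activity, negative = inhibition: parasite DNA measured by SYBR Green fluorescence after red cell lysis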
In short: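 Erythrocytes infected with P. falciparum (0.3% parasitemia, 2.5% hematocrit final) were incubated with compounds for 72 h at 37C, 5% CO2. Parasite DNA was detected by SYBR Green I fluorescence after saponin/Triton lysis, normalized to artemisinin (0.29 uM) and DMSO controls.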

[2] = qHTS for Inhibitors of Plasmodium falciparum (GB4) proliferation (AID 504315); further: nearly all actives have a fitted effect of over 50% in size
In short: (§1)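 Erythrocytes infected with P. falciparum line (0.3% parasitemia, 2.5% hematocrit final) incubated with compounds 72 h at 37 °C, 5% CO2; SYBR Green lysis buffer added, fluorescence read next day. Normalized to 0.29 uM artemisinin and DMSO.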

[3] = qHTS for Inhibitors of Plasmodium falciparum (7G8) proliferation (AID 504316); further: nearly all actives have a fitted effect of over 65% in size
In short: as §1

[4] = qHTS for Inhibitors of Plasmodium falciparum (HB3) proliferation (AID 504318); further: nearly all actives have a fitted effect of over 60% in size
In short: as §1

[5] = biological target: Atrial natriuretic peptide receptor 1 (Homo sapiens) (UniProt P16066); test: Natriuretic polypeptide receptor (hNpr1) antagonism - Pilot CMLD screen (AID 1347052; calls by dose curve;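 further: cGMP level read as GloSensor luciferase luminescence after agonist stimulation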)
Potency means the concentration at half of the fitted maximal effect.

Sequence of Atrial natriuretic peptide receptor 1 (Homo sapiens) (P16066 whole entry, looked up): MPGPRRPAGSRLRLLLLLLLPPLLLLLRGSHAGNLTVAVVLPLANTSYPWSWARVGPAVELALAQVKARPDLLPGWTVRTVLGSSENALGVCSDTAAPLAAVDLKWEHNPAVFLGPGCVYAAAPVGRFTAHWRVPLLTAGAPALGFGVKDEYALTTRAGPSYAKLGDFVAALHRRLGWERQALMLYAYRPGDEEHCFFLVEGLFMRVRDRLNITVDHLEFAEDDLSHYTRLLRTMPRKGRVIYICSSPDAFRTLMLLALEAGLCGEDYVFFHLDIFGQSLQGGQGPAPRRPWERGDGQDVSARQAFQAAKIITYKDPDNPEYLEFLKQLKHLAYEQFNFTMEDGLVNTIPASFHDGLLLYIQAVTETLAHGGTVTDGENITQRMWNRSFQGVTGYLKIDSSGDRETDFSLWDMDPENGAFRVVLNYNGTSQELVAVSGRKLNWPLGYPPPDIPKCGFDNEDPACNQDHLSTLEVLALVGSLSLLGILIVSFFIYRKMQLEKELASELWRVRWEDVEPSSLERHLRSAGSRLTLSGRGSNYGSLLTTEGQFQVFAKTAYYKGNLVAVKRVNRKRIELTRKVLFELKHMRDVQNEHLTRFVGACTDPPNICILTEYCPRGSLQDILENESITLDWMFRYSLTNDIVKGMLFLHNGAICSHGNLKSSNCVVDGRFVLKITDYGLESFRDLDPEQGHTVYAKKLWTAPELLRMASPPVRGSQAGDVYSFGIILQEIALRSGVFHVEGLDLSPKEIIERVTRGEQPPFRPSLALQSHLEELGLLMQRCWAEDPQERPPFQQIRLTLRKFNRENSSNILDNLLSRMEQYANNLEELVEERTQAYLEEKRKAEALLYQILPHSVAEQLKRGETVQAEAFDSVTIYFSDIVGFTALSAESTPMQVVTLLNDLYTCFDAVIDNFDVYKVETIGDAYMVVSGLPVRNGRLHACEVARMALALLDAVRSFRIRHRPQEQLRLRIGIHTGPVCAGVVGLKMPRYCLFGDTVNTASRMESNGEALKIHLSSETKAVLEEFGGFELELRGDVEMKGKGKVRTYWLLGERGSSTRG

Question: With `C=CC1=C2C=C(C3CC3)N(CCOC)C=C2C(=O)C(C)(OC(=O)c2ccco2)C1=O` (stereo not given) as the molecule, how does the Potency [1] read?
Answer: The Potency was “inactive”.

Question: What about the Potency [2] of the same molecule?
Answer: Its Potency is “inactive”.

Question: What about the Potency [3] of the same molecule?
Answer: The Potency was “inactive”.

Question: What about the Potency [4] of the same molecule?
Answer: The Potency was “inactive”.

Question: What about the Potency [5] of the same molecule?
Answer: Its Potency is “inactive”.

Question: With `C[C@H]1Cc2c(-c3ccccc3)nc3c(c2CO1)CN(C(=O)Nc1cccc(C#N)c1)CC3` as the molecule, how does the activity, negative = inhibition [1] read?
Answer: Its activity, negative = inhibition is -4.46% [at 1.12 µM].

Question: And the Potency [2]?
Answer: The Potency was “inactive”.

Question: What about the Potency [3] of the same molecule?
Answer: Its Potency is “inactive”.

Question: And the Potency [4]?
Answer: Its Potency is “inactive”.

Question: And the Potency [5]?
Answer: Its Potency is “inactive”.

Question: For `Cc1ccc(S(=O)(=O)NC(CCc2ccccc2)CC(=O)C(C)(C)C)cc1` (stereo not given), which Potency [1] is on record?
Answer: The Potency was “inactive”.

Question: And the Potency [2]?
Answer: Its Potency is “inactive”.

Question: What about the Potency [3] of the same molecule?
Answer: The Potency was “inactive”.

Question: And the Potency [4]?
Answer: The Potency was “inactive”.

Question: And the Potency [5]?
Answer: The Potency was “inactive”.

Question: What does the source list for `C[C@H]1Cc2c(-c3ccccc3)nc3c(c2CO1)CN(C(=O)c1cccnc1)CC3`?
Answer: Potency [1]: inactive; Potency [2]: inactive; Potency [3]: inactive; Potency [4]: inactive; Potency [5]: inactive

Question: For `C#CCCCON=C1C[C@@H](O)[C@H](O)[C@H]2[C@@H]3C(=O)N(c4ccc(F)cc4F)C(=O)[C@@H]3CC[C@@H]12`, which Potency [1] is on record?
Answer: The Potency was “inactive”.

Question: And the Potency [2]?
Answer: Its Potency is “inactive”.

Question: And the Potency [3]?
Answer: The Potency was “inactive”.

Question: What about the Potency [4] of the same molecule?
Answer: Its Potency is “inactive”.

Question: What about the Potency [5] of the same molecule?
Answer: Its Potency is 422 nM (active).

Question: For `O=S(=O)(CCc1ccccc1)c1ccccc1`, which Potency [1] is on record?
Answer: The Potency was “inactive”.

Question: What about the Potency [2] of the same molecule?
Answer: Its Potency is “inactive”.

Question: What about the Potency [3] of the same molecule?
Answer: Its Potency is “inactive”.

Question: And the Potency [4]?
Answer: Its Potency is “inactive”.

Question: What about the Potency [5] of the same molecule?
Answer: The Potency was “inactive”.

Question: Which results are given for `CC(C)=NOCc1ccc(-c2cn([C@@H]3COC[C@@H]3O)nn2)cc1`?
Answer: Potency [1]: inactive; Potency [2]: inactive; Potency [3]: inactive; Potency [4]: inactive; Potency [5]: inactive

Question: With `COc1ccc(C=CC2=C[C@]3(C)C[C@]2(C)[C@H](c2ccc(OC)cc2)CC3=O)cc1` as the molecule, how does the Potency [1] read?
Answer: Its Potency is 1500 nM (active).

Question: What about the Potency [2] of the same molecule?
Answer: Its Potency is 1690 nM (active).

Question: And the Potency [3]?
Answer: The Potency was 1510 nM (active).

Question: What about the Potency [4] of the same molecule?
Answer: The Potency was 1510 nM (active).

Question: And the Potency [5]?
Answer: Its Potency is “inactive”.

Question: What does the source list for `COC(=O)N[C@H](CC(C)=O)c1cccc(F)c1`?
Answer: Potency [1]: inactive; Potency [2]: inactive; Potency [3]: inactive; Potency [4]: inactive; Potency [5]: inactive

Question: For `C=C1C2c3ccccc3C(CC2(C)O[Si](C)(C)C)N1C(=O)OC` (stereo not given), which Potency [1] is on record?
Answer: The Potency was “inactive”.

Question: And the Potency [2]?
Answer: Its Potency is “inactive”.

Question: What about the Potency [3] of the same molecule?
Answer: Its Potency is “inactive”.

Question: What about the Potency [4] of the same molecule?
Answer: Its Potency is “inactive”.

Question: What about the Potency [5] of the same molecule?
Answer: Its Potency is “inactive”.

Question: With `C=CCOC(=O)N[C@@H](Cc1ccccc1)C(C(=O)OC)=C(C)NCc1ccccc1` as the molecule, how does the Potency [1] read?
Answer: Its Potency is “inactive”.

Question: And the Potency [2]?
Answer: Its Potency is “inactive”.

Question: What about the Potency [3] of the same molecule?
Answer: Its Potency is “inactive”.

Question: What about the Potency [4] of the same molecule?
Answer: Its Potency is “inactive”.

Question: What about the Potency [5] of the same molecule?
Answer: The Potency was “inactive”.

Question: Which Potency [1] does the source give for `COc1ccc([C@]23Cc4cc(OC)c(OC)cc4[C@H](O2)C2=C(CC4(CCCCC4)OC2=O)O3)cc1` here?
Answer: The Potency was “inactive”.

Question: And the Potency [2]?
Answer: Its Potency is “inactive”.

Question: What about the Potency [3] of the same molecule?
Answer: The Potency was “inactive”.

Question: What about the Potency [4] of the same molecule?
Answer: Its Potency is “inactive”.

Question: What about the Potency [5] of the same molecule?
Answer: Its Potency is “inactive”.

Question: Which results are given for `CCN1C(=NCCc2ccc(Br)cc2)N[C@@H](c2ccccc2)[C@H](C(=O)OC)[C@H]1C`?
Answer: Potency [1]: inactive; Potency [2]: inactive; Potency [3]: inactive; Potency [4]: inactive; Potency [5]: inactive

Question: What does the source list for `CC1(OC(=O)C2CCCC2)C(=O)C=C2C=C(c3ccsc3)N(CCN3CCOCC3)C=C2C1=O` (stereo not given)?
Answer: activity, negative = inhibition [1]: 1.21% [at 1.12 µM]; Potency [2]: inactive; Potency [3]: inactive; Potency [4]: inactive; Potency [5]: inactive

Question: For `CCCC[C@@H]1CN2[C@@H](CC[C@H](C)[C@@H]2c2ccc(Br)cc2)C(=O)O1`, which Potency [1] is on record?
Answer: The Potency was “inactive”.

Question: And the Potency [2]?
Answer: Its Potency is “inactive”.

Question: What about the Potency [3] of the same molecule?
Answer: Its Potency is “inactive”.

Question: And the Potency [4]?
Answer: Its Potency is “inactive”.

Question: What about the Potency [5] of the same molecule?
Answer: Its Potency is “inactive”.

Question: For `COCCN1C(=O)N[C@@H](CCc2ccccc2)[C@@H](C(=O)OC)[C@H]1C`, which Potency [1] is on record?
Answer: The Potency was “inactive”.

Question: And the Potency [2]?
Answer: The Potency was “inactive”.

Question: What about the Potency [3] of the same molecule?
Answer: The Potency was “inactive”.

Question: And the Potency [4]?
Answer: The Potency was “inactive”.

Question: What about the Potency [5] of the same molecule?
Answer: The Potency was “inactive”.

Question: For `CC(=O)OC[C@H]1O[C@@H](ON=C2C[C@@H](O)[C@@H](O)[C@@H]3[C@H]4C(=O)N(Cc5ccccc5)C(=O)[C@@H]4CC[C@@H]23)[C@H](OC(C)=O)[C@@H](OC(C)=O)[C@H]1OC(C)=O`, which Potency [1] is on record?
Answer: The Potency was “inactive”.

Question: What about the Potency [2] of the same molecule?
Answer: The Potency was “inactive”.

Question: What about the Potency [3] of the same molecule?
Answer: The Potency was “inactive”.

Question: What about the Potency [4] of the same molecule?
Answer: The Potency was “inactive”.

Question: What about the Potency [5] of the same molecule?
Answer: Its Potency is “inactive”.
